Source: PubChem BioAssay (NCATS)
Results filed as inconclusive are left out. Entries that show only a call come without a potency. Activity calls are given as the source filed them. Calls follow the shape of the dose curve; as a rule, active = well fitted activation curve with a large enough effect; inconclusive = small, poorly fitted or top-dose-only effect; inactive = no such curve, though single readings can be large or run the other way.

test: Validation screen for small molecules that induce genotoxicity in human embryonic kidney (HEK293T) cells expressing luciferase-tagged ELG1 (AID 493106); conditions: luminescence; series mostly up to 46.1 µM
From the text: NIH Molecular Libraries Probe Production Network [MLPCN]
NIH Chemical Genomics Center [NCGC]
Assay Provider: Kyungjae Myung, NHGRI, NIH
Keywords: MLPCN, qHTS, NCGC, genotoxicity, cancer
Cancer cells divide rapidly compared to normal cells in the body. During cell division, cancer cells need to duplicate their genome by DNA replication. The failure of genome duplication leads to cancer cells' death. Therefore, inhibitors of DNA replication could specifically kill cancer cells. Based on this concept, many chemotherapeutic agents were developed and have been used to treat cancer patients. However, there are a limited number of agents available in the clinical setting, and some of those that do exist have low efficacy and severe side effects. Therefore, if we can find the compounds that effectively block DNA replication either by directly damaging DNA or by inhibiting other cellular mechanisms, the options for cancer treatment will be broadened. With this in mind, we developed a quantitative high-throughput ELG1-luciferase reporter gene assay. Since the level of human ELG1 protein is enhanced in response to genetic stresses, increases in luciferase activity can be used to identify compounds that cause genetic stress.
For genotoxicity screening, 2,000 cells in 5 uL/well were dispensed into white, solid-bottom 1536-well plates using a solenoid-based dispenser. Following transfer of 23 nL compound or DMSO vehicle by a pin tool, the plates were incubated 16 hr at 37 °C and 5% CO2. 5 ul ONE-Glo (Promega) was then added to each plate and following a 30 min incubation at room temperature, luciferase activity was quantified on a ViewLux CCD-based plate reader.
Potency is read from the fitted curve at half-maximal effect.

SMILES | Potency
O=c1c(-c2ccc(O)cc2)coc2cc(O)ccc12 | 20.6 µM (active)
CCN(CC)C(=O)c1ccc(O)c(OC)c1 | inactive
CCN(CC)CCOC(=O)c1ccc(N)cc1 | inactive
NCCS | inactive
CC(=O)N[C@@H](CS)C(=O)O | inactive
CC(=O)O[C@]1(C(C)=O)CC[C@H]2[C@@H]3C=C(Cl)C4=CC(=O)[C@@H]5C[C@@H]5[C@]4(C)[C@H]3CC[C@@]21C | inactive
CC(C)NCC(O)COc1cccc2[nH]ccc12 (configuration not stated) | inactive
CCn1cc(C(=O)O)c(=O)c2ccc(C)nc21 | inactive
CCN1CCC[C@H]1CNC(=O)c1cc(S(N)(=O)=O)ccc1OC | inactive
CN(C)CCC(c1ccccc1)c1ccccn1 (configuration not stated) | inactive
COc1cccc(-c2cc(=O)c3ccccc3o2)c1N | 2.91 µM (active)
O=C(NCCN1CCOCC1)c1ccc(Cl)cc1 | inactive
O=C(O)CCc1nc(-c2ccccc2)c(-c2ccccc2)o1 | inactive
CC(=O)CCCCn1c(=O)c2c(ncn2C)n(C)c1=O | inactive
COc1ccccc1N1CCN(CCCNc2cc(=O)n(C)c(=O)n2C)CC1 | inactive
O=C1NC(=O)C(c2ccccc2)(c2ccccc2)N1 | inactive

SMILES | Potency
COC(=O)[C@@H]1[C@H]2C[C@H]3c4[nH]c5ccccc5c4CCN3C[C@@H]2CC[C@@H]1O | inactive
CCCCCN(C)CCC(O)(P(=O)(O)O)P(=O)(O)O | inactive
CCCCC1C(=O)N(c2ccccc2)N(c2ccccc2)C1=O | inactive
CCCNC(=O)NS(=O)(=O)c1ccc(Cl)cc1 | inactive
Cc1cccc(C)c1OCC(C)N (configuration not stated) | inactive
CCN(CC)CCNC(=O)c1ccc(N)cc1 | inactive
CC/C(=C(\c1ccccc1)c1ccc(OCCN(C)C)cc1)c1ccccc1 | inactive
CC(=O)c1ccc(S(=O)(=O)NC(=O)NC2CCCCC2)cc1 | inactive
CC(C)(C)c1ccc(C(O)CCCN2CCC(C(O)(c3ccccc3)c3ccccc3)CC2)cc1 (configuration not stated) | inactive
Clc1ccc(Cn2c(CN3CCCC3)nc3ccccc32)cc1 | inactive
CC(C)OC(=O)C(C)(C)Oc1ccc(C(=O)c2ccc(Cl)cc2)cc1 | inactive
COc1ccc(Cc2nccc3cc(OC)c(OC)cc23)cc1OC | inactive
CC1=C(/C=C/C(C)=C/C=C/C(C)=C/C(=O)Nc2ccc(O)cc2)C(C)(C)CCC1 | inactive
NC(N)=Nc1nc(CSCC/C(N)=N/S(N)(=O)=O)cs1 | inactive
C[N+](C)(C)CCCCCC[N+](C)(C)C | inactive
CC1(C)CCC2=C(O1)c1ccccc1C(=O)C2=O | inactive
